Laboratory results: PubChem BioAssay (NCI)
Compounds without any hit were thinned out: in the full panel of roughly 83,000, 20% have a hit.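 Step 1: grow cells in 96-well plates. Step 2: add test compound at a single concentration. Step 3: incubate 48 h. Step 4: record percent growth.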 Unmarked numbers belong to inactive results. Active and inactive are the calls of the source. Rule for the calls: active = growth percent below 10; inactive = the rest.

Key:
Test in all cases: NCI-60 one-dose screen, 48 h (100 = growth as untreated, 0 = no growth, -100 = all killed)
Conditions in all cases: 10 µM unless noted
NCI-H23 lung = system: NCI-H23 lung
NCI-H322M lung = system: NCI-H322M lung
HOP-62 NSCLC = system: HOP-62 NSCLC
NCI-H460 lung = system: NCI-H460 lung
HOP-92 NSCLC = system: HOP-92 NSCLC
NCI-H522 lung = system: NCI-H522 lung
786-0 renal = system: 786-0 renal
COLO 205 colon = system: COLO 205 colon
DU-145 prostate = system: DU-145 prostate
K-562 leukemia = system: K-562 leukemia
MALME-3M melanoma = system: MALME-3M melanoma
MDA-MB-231 breast = system: MDA-MB-231 breast
RXF 393 renal = system: RXF 393 renal
SF-268 CNS = system: SF-268 CNS
SF-539 CNS = system: SF-539 CNS
UACC-257 melanoma = system: UACC-257 melanoma
A549/ATCC NSCLC = system: A549/ATCC NSCLC
SF-295 CNS = system: SF-295 CNS
M14 melanoma = system: M14 melanoma
NCI-H226 lung = system: NCI-H226 lung

Compound	growth (NCI-H23 lung)	growth (NCI-H322M lung)	growth (HOP-62 NSCLC)	growth (NCI-H460 lung)	growth (HOP-92 NSCLC)	growth (NCI-H522 lung)	growth (786-0 renal)	growth (COLO 205 colon)	growth (DU-145 prostate)	growth (K-562 leukemia)	growth (MALME-3M melanoma)	growth (MDA-MB-231 breast)	growth (RXF 393 renal)	growth (SF-268 CNS) [%]	growth (SF-539 CNS)	growth (UACC-257 melanoma)	growth (A549/ATCC NSCLC) [%]	growth (SF-295 CNS)	growth (M14 melanoma)	growth (NCI-H226 lung) [%]
C/C(=N\NC(=S)N1CC2CCC(CC2)C1)c1ccccn1	30.4%	4.2% (active)	24%	-3.66% (active)	34.1%	16.8%	3.86% (active)	4.4% (active)	19.4%	3.3% (active)	-1.66% (active)	15.7%	-7.47% (active)	15.5	3.7% (active)	5.97% (active)	–	–	–	–
COC(=O)c1ccc(=O)c2nc3/c(=C/O)c(O)cc(=O)c3[nH]c12	15.1%	29.1%	-9.51% (active)	19.9%	-1.12% (active)	–	11.8%	51%	29.5%	7.14% (active)	1.52% (active)	45.3%	–	14.5	12.6%	5.98% (active)	27.7	6.32% (active)	26.8%	–
O=C(c1ccccc1)c1ccc(O)c2ncccc12	19.9%	44.6%	38.6%	–	49.6%	–	31.6%	104%	–	15%	56.1%	38.2%	41.8%	34.3	21.6%	17.3%	30.2	74.6%	–	–
NNc1cccc([N+](=O)[O-])c1	–	89%	–	108%	122%	61.4%	86.4%	110%	104%	–	101%	58.9%	122%	72.6	100%	99%	96.7	89.5%	99.9%	103
COc1cc(NC(=O)C2=C(C)NC(C)=C(C(=O)Nc3cc(OC)c(Cl)cc3OC)C2c2cccc([N+](=O)[O-])c2)c(OC)cc1Cl	34.6%	46.3%	43.2%	–	13.2%	–	39%	50.5%	58.4%	33.4%	37.5%	–	36.7%	39.3	31.8%	46.9%	35.7	26.3%	20.1%	–
NC(=Nc1nc(-c2ccccn2)cc2ccccc12)c1ccccn1	-90.1% (active)	21.6%	8.21% (active)	1.13% (active)	-2.84% (active)	36.3%	3.78% (active)	6.29% (active)	1.76% (active)	-22.8% (active)	19%	47.8%	1.1% (active)	13.1	-18.6% (active)	-4.44% (active)	–	17.9%	–	–
O=[n+]1c2ccccc2n([O-])c2cc(Cl)ccc21	91.3%	98.5%	77.4%	42.7%	–	72%	32.1%	76.5%	94.9%	45.3%	85.1%	87.6%	–	28.1	53.1%	80.7%	–	63.5%	104%	–
Cc1ccc(N2C(=O)C=CC2=O)cc1	106%	–	107%	–	82.9%	–	99.1%	83.6%	119%	0.664% (active)	–	97.6%	99.7%	106	112%	103%	92	115%	101%	–
COc1ccc(C(Cn2ccnc2)Sc2ccc(Cl)c(Cl)c2)cc1 (stereo unspecified)	82.8%	–	85.5%	78.2%	50.7%	60.2%	77.8%	87.6%	100%	56.2%	96.1%	79.1%	–	90.9	95.6%	92.1%	88.1	–	71.6%	–
Cc1cc(=O)oc2cc(O)cc(O)c12	107%	103%	87.2%	99%	100%	88.7%	98%	110%	103%	102%	90%	89.8%	114%	97.7	92.4%	–	–	103%	–	–
CN(C)c1ccc2cc3c(cc2c1)Oc1ccccc1N3.[Cl][Zn][Cl]	78.7%	84.7%	105%	96.8%	98.8%	-7.15% (active)	104%	19.2%	90.9%	12.1%	–	0.0703% (active)	95.6%	83.8	99.9%	81.5%	91.8	97.2%	–	–
CC1(O)CCCCCC1	98.4%	93.1%	87.7%	107%	–	112%	95.7%	107%	106%	85.3%	117%	106%	108%	101	102%	101%	103	98.7%	96.2%	–
CCN(CC)CCNC(Cc1ccccc1)c1ccc(OCc2ccccc2)cc1 (stereo unspecified)	–	–	92.8%	65.1%	6.39% (active)	–	57.4%	54.2%	98.5%	14.9%	88.6%	50%	63.4%	84.5	57%	-40.7% (active)	69.6	74.5%	-29.6% (active)	88.2
S=C1SCN(Cc2cccs2)CN1Cc1cccs1	107%	–	122%	101%	79.9%	46.7%	102%	108%	110%	63.6%	107%	93.4%	104%	100	96.8%	94.5%	96.8	104%	94.3%	–
CCCN(CCC)C(=O)c1ccc(C)cc1	99.3%	–	80%	–	66.3%	82.3%	98%	–	109%	109%	100%	108%	113%	100	101%	91.3%	93.2	91.9%	95.2%	–
Cc1onc(-c2ccccc2)c1C(=O)N/N=C/c1cc(Cl)cc(Cl)c1O	53.2%	–	39.3%	22.7%	49.3%	28.7%	27.4%	16.9%	44.6%	29.4%	–	34.4%	64.1%	34.1	16.5%	17.4%	21.9	-5.54% (active)	14.3%	–
CCOC(=O)/C(=C\c1ccc2ccccc2c1)P(=O)(OCC)OCC	41.1%	70%	40.6%	–	40.7%	-31.7% (active)	11.6%	42.2%	–	11.8%	72.1%	16.3%	-23.4% (active)	42.6	28.9%	63.8%	55.8	60.1%	31.7%	–
CC(C)(C)c1ccc(O)c(Br)c1	93.6%	101%	107%	–	98.2%	119%	100%	105%	105%	120%	99.8%	104%	91.2%	95.5	102%	111%	107	95.8%	95.8%	–
CN(C)c1ccc(C(C#N)(c2ccccc2)c2ccc(N(C)C)cc2)cc1	54.2%	86.8%	90.6%	50.8%	54.6%	–	67.7%	45.2%	60%	26.1%	69.9%	79.4%	75.3%	58.9	16.1%	84.7%	–	77.9%	55.2%	–
